Experimental data from PubChem BioAssay AID1159580 (chemical genetic matrix, 2015).
Screen size: about 5,500 compounds; about 2,000 (36%) were called active. Another 18% or so got no clear call; they are omitted. No stated cut-off is given here; in the data, active means normalized growth mostly below about 0.91 (no sharp cut-off); inconclusive means no clear call, values can overlap the other calls; inactive means mostly above about 0.92. Some of the results follow.

Assay: chemical genetic growth profiling, strain panel (AID 1159580);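 further: tested at 20 µM; growth read once vehicle control cultures reached saturation at 30 °C; 1 = growth at the plate median or of vehicle wells; lower values mean less growth of the strain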
Settings: growth OD

Measured: normalized growth

CN(C)c1ccc(C(=O)NN)cc1
inactive: S. cerevisiae deletion strains, locus YAL013W, strain DEP1, active compounds read low 1.02 | S. cerevisiae deletion strains, locus YBR229C, strain ROT2, active compounds read low 1.02 | S. cerevisiae deletion strains, locus YDL101C, strain DUN1, active compounds read low 1.02 | S. cerevisiae deletion strains, locus YDL134C, strain PPH21, active compounds read low 1.01 | S. cerevisiae deletion strains, locus YDR150W, strain NUM1, active compounds read low 0.924 | S. cerevisiae deletion strains, locus YEL061C, strain CIN8, active compounds read low 0.99 | S. cerevisiae deletion strains, locus YGR078C, strain PAC10, active compounds read low 1.01 | S. cerevisiae deletion strains, locus YHR030C, strain SLT2, active compounds read low 1.08 | S. cerevisiae deletion strains, locus YHR087W, strain rtc3, active compounds read low 1.03 | S. cerevisiae deletion strains, locus YJL187C, strain SWE1, active compounds read low 1.01 | S. cerevisiae deletion strains, locus YJR043C, strain POL32, active compounds read low 1.02 | S. cerevisiae deletion strains, locus YJR075W, strain HOC1, active compounds read low 1 | S. cerevisiae deletion strains, locus YKL190W, strain CNB1, active compounds read low 1.01 | S. cerevisiae deletion strains, locus YLR039C, strain RIC1, active compounds read low 1.14 | S. cerevisiae deletion strains, locus YLR058C, strain SHM2 (second series), active compounds read low 1.02 | S. cerevisiae deletion strains, locus YLR085C, strain ARP6, active compounds read low 0.96 | S. cerevisiae deletion strains, locus YLR262C, strain YPT6, active compounds read low 1.15 | S. cerevisiae deletion strains, locus YML094W, strain GIM5, active compounds read low 1.01 | S. cerevisiae deletion strains, locus YMR219W, strain ESC1, active compounds read low 1.01 | S. cerevisiae deletion strains, locus YMR263W, strain SAP30, active compounds read low 0.992 | S. cerevisiae deletion strains, locus YNL153C, strain GIM3, active compounds read low 1.02 | S. cerevisiae deletion strains, locus YNL298W, strain CLA4 (second series), active compounds read low 1 | S. cerevisiae deletion strains, locus YNL322C, strain KRE1, active compounds read low 1 | S. cerevisiae deletion strains, locus YNR030W, strain Alg12, active compounds read low 1.01 | S. cerevisiae deletion strains, locus YPL055C, strain LGE1, active compounds read low 0.954 | S. cerevisiae deletion strains, locus YPL241C, strain CIN2, active compounds read low 0.997 | S. cerevisiae deletion strains, locus YPR135W, strain CTF4, active compounds read low 1 | S. cerevisiae strains, strain wild type, active compounds read low 1.02
